Screens from PubChem BioAssay.
An excerpt weighted towards active compounds, which were near 5.2% of everything screened.
Tau ThT inhib – qHTS for Inhibitors of Tau Fibril Formation, Thioflavin T Binding; recombinant tau K18 P301L, heparin-induced fibrillization, ThT fluorescence; Potency, µM (highest dose often 57.4 µM), for inactives: at the highest dose activity, negative = inhibition, hits mostly inhibitors; actives 2.1% (n = 270,000); further: potency means the concentration at half of the fitted maximal effect; nearly all actives have a fitted effect of over 55% in size
Target sequence (P10636 561-689 P618L limits assumed): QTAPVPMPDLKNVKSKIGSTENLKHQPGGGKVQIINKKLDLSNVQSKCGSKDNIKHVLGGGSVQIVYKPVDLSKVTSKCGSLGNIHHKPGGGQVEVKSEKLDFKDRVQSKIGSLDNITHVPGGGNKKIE
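ThT emission at 510 nm, taken 1 hr after adding 30 uM dye, quantifies aggregates formed when 20 uM heparin acts on human tau K18 P301L for 6 hr at 37 C.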
Tau fibril FP – qHTS for Inhibitors of Tau Fibril Formation, Fluorescence Polarization | K18 P301L tau heparin fibrillization, Alexa594 FP, 6 h | Microtubule-associated protein tau (Homo sapiens), P10636 | Potency, µM (titrated, usually from 57.7 µM), without a hit: at the top dose activity, negative = inhibition, most hits filed as inhibitors | actives 0.39% (n = 280,000); further: potency means the concentration at half of the fitted maximal effect; nearly all actives have a fitted effect of over 55% in size
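Steps: dispense K18 P301L tau (15 uM plus 0.24 uM Alexa 594 tracer, final) in pH 7 sodium acetate; add compound; add heparin (20 uM final); incubate 6 hr, 37 C; add ThT (30 uM final); after 1 hr ambient, read FP.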
Sfp PPTase inh – qHTS Assay for Inhibitors of Bacillus subtilis Sfp phosphopantetheinyl transferase (PPTase). 4'-phosphopantetheinyl transferase ffp (Bacillus subtilis), Q9F4F7. Potency, µM, without a hit: largest response in the series, negative = inhibition, usual class: inhibitors. AID 1490, 2009. Biochemical Sfp PPTase activity, qHTS. actives 3.5% (n = 310,000);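 further: the enzyme is Sfp with the accession as filed and its product quenches rhodamine fluorescence; potency means the concentration at half of the fitted maximal effect; 0% = enzyme reaction without inhibitor and -100% = no enzyme wells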
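Fluorescence-quenching assay: 15 nM Sfp-PPTase preincubated 15 min at room temperature with compound, then 5 uM rhodamine-CoA and 12.5 uM BHQ-2-labelled YbbR peptide added. Fluorescence (ex 525/em 598 nm) read at start and after 30 min; difference gives rate.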
Tau fluor cs – Counterscreen qHTS for Inhibitors of Tau Fibril Formation, Fluorescence Polarization. tau K18 P301L Alexa594 fluorescence, heparin fibrillization. Potency, µM (titrated, usually from 57.7 µM), for inactives: at the highest dose activity change, negative = decrease. actives 0.93% (n = 280,000); further: potency means the concentration at half of the fitted maximal effect; nearly all actives have a fitted effect of over 55% in size
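Human tau K18 P301L (15 uM unlabeled, 0.24 uM Alexa 594-labeled) in 100 mM sodium acetate pH 7 with 20 uM heparin, 6 hr at 37 C. ThT 30 uM added, 1 hr ambient; Alexa 594 FP and total fluorescence read at 555/632 nm.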
Coupling enz – qHTS Assay for Inhibitors of Fructose-1,6-bisphosphate Aldolase from Giardia Lamblia: Coupling assay counterscreen. coupling enzyme system counterscreen, AmpLite Red fluorescence. activity change, negative = inhibition, % at 58.2 µM, hits read low. actives 0.67% (n = 290,000). AID 2472, 2010; in the data active means activity change below about -30%
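First, compound is pin-transferred into glyceraldehyde-3-phosphate coupling-enzyme reagent at 57.5 uM final and held 10 min at RT. Next, substrate, coupling system and AmpLite Red are added. After 20 min RT, fluorescence (525/598 nm) is read.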
Sfp PPTase conf – Confirmation qHTS Assay for Inhibitors of Bacillus subtilis Sfp phosphopantetheinyl transferase (PPTase); shares compounds with Sfp PPTase inh; Sfp PPTase enzymatic assay, qHTS titration; Potency, µM (series often up to 114 µM), without a hit: at the highest dose activity change, negative = inhibition, actives largely listed as inhibitors; actives 79% (n = 380); AID 2701, 2010;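 further: potency means the concentration at half of the fitted maximal effect; plate controls were uninhibited Sfp reaction for no effect and no enzyme control for full effect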
Target sequence (Q9F4F7 whole entry, looked up): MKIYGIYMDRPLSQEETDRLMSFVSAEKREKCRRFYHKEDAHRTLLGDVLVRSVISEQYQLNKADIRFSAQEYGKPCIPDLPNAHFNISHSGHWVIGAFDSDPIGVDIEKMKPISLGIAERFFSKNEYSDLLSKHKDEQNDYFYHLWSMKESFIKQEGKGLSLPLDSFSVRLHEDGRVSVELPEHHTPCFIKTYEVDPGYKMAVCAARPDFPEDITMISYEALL
Sfp gel assay – Gel-Based Assay for Inhibitors of Bacillus subtilis Sfp phosphopantetheinyl transferase (PPTase). shares compounds with Sfp PPTase inh. purified Sfp, gel-based phosphopantetheinylation read-out. Potency, µM, most hits filed as inhibitors. actives 20% (n = 210);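 active means potency below 100 µM; inconclusive means dose-dependent response but potency above 100 µM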;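 further: band intensities scaled against SCH202676 control wells before curve fitting; potency is an IC50 for inhibitors of Sfp transfer activity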
* hit, by the source's call; ! = a repeat was not active. Unless noted, the call rests on the fitted dose curve; in most records, active means well fitted curve in the direction sought with a large enough effect; inconclusive means small, poorly fitted or top-dose-only effect, or another doubt; inactive means no such curve, though single readings can be large; an effect the other way counts as inactive or inconclusive. Unless noted, on the % scale 0 is the no-effect control and ±100 the full control effect.

For CCCCS(=O)(=O)Nc1ccc(C)cn1 the results were Tau ThT inhib inconclusive, Tau fibril FP -17%, Sfp PPTase inh 40µM*, Tau fluor cs -16%, Coupling enz -51*, Sfp PPTase conf 47µM* and Sfp gel assay inactive.
ONc1cccnc1-n1nc(C(F)(F)F)cc1C(F)(F)F was read as Tau ThT inhib inconclusive, Tau fibril FP -19%, Sfp PPTase inh 8.9µM*, Tau fluor cs inconclusive, Coupling enz -29 and Sfp PPTase conf 15µM*.
For Cc1ccc(S(=O)(=O)c2cn(Cc3ccccc3)c3cc(N4CCCC4)c(F)cc3c2=O)cc1C the results were Tau ThT inhib 1%, Tau fibril FP -4% and Tau fluor cs 3%.
For Cc1nn(-c2ccccc2)c2nc(-c3ccco3)cc(C(=O)O)c12 the results were Tau ThT inhib inconclusive, Tau fibril FP -11%, Sfp PPTase inh 13µM*, Tau fluor cs -18%, Coupling enz 11, Sfp PPTase conf 21µM* and Sfp gel assay inconclusive.
COc1cc(/C=N/N2CCN(C3c4ccccc4-c4ccccc43)CC2)cc(OC)c1OC was read as Tau ThT inhib -14%, Tau fibril FP inconclusive, Sfp PPTase inh inconclusive, Tau fluor cs -21% and Coupling enz -1.
For Cc1ccc(N2CC(O)(c3cccs3)[N+]3=C2CCCC3)cc1 (stereo not drawn) the results were Tau ThT inhib 8%, Tau fibril FP 4%, Sfp PPTase inh 19%, Tau fluor cs 7% and Coupling enz 3.
Screening CC1CCN(C(=O)Cn2cc(SCC(=O)NCc3ccc(F)cc3)c3ccccc32)CC1 returned Tau ThT inhib 2%, Tau fibril FP inconclusive and Tau fluor cs -6%.
For Cc1sc2c(c1C)C(=O)NC(c1ccccc1F)N2 (stereo not drawn) the results were Tau ThT inhib -7%, Tau fibril FP -6%, Sfp PPTase inh 7.9µM*, Tau fluor cs -13%, Coupling enz -2, Sfp PPTase conf 7.4µM* and Sfp gel assay inactive.
Screening C[C@@](Cc1ccc(O)c(O)c1)(NN)C(=O)O returned Tau ThT inhib 14µM*!, Tau fibril FP inconclusive, Sfp PPTase inh 20µM*!, Tau fluor cs inconclusive, Coupling enz 0, Sfp PPTase conf inconclusive and Sfp gel assay 6.2µM*.
O=C(O)Cc1ccc(NC(=O)Nc2ccc(Br)cc2)cc1 was read as Tau ThT inhib -3%, Tau fibril FP -2%, Sfp PPTase inh 40µM*, Tau fluor cs -21%, Coupling enz 0 and Sfp PPTase conf inconclusive.
`CC(=O)c1cccc(NC(=O)N2CCC(CN3CCCCC3)CC2)c1` gave Tau ThT inhib 2%, Tau fibril FP -7% and Tau fluor cs -1%.
`Cc1sc2nc(SCc3nc(-c4cccs4)no3)n(-c3ccccc3)c(=O)c2c1C` gave Tau ThT inhib -1%, Tau fibril FP 0%, Sfp PPTase inh 4µM*, Tau fluor cs -12%, Coupling enz -2, Sfp PPTase conf 5.9µM* and Sfp gel assay inactive.
Cc1ccc(C2(C(F)(F)F)NC(=O)N3CCCN=C3S2)cc1 (stereo not drawn) was read as Tau ThT inhib -4%, Tau fibril FP -7%, Sfp PPTase inh -4%, Tau fluor cs -4% and Coupling enz 4.
For CC[C@H](C)[C@H](N)C(=O)N[C@@H](CC(N)=O)C(=O)N1CCC[C@H]1C(=O)N[C@H](C(=O)N[C@@H](Cc1ccc(O)cc1)C(=O)N[C@@H](CCCN=C(N)N)C(=O)N[C@@H](CC(C)C)C(=O)N[C@@H](CCCN=C(N)N)C(=O)N[C@@H](Cc1ccc(O)cc1)C(N)=O)[C@@H](C)CC the results were Sfp PPTase inh 1% and Coupling enz -1.
`COc1cc(NC(=O)CNS(=O)(=O)c2cccs2)cc(OC)c1OC` gave Tau ThT inhib -7%, Tau fibril FP 5% and Tau fluor cs -7%.
`COc1ccc(-c2nc3scc(CCNS(=O)(=O)c4cccs4)n3n2)cc1` gave Tau ThT inhib -8%, Tau fibril FP -3% and Tau fluor cs -21%.
`COC(=O)c1ccc(-c2nc(O)c(C)s2)cc1` gave Tau ThT inhib 13µM*, Tau fibril FP inconclusive, Sfp PPTase inh 14µM*, Tau fluor cs -6%, Coupling enz 2 and Sfp PPTase conf 47µM*.
O=C(Nc1cccc(C(=O)N2CCN(c3ccc(F)cc3)CC2)c1)c1nsc2ccccc12 was read as Tau ThT inhib -10%, Tau fibril FP 3% and Tau fluor cs -27%.
For Nc1cc(S(=O)(=O)Nc2ccccc2Cl)ccc1N1CCCC1 the results were Tau ThT inhib -7%, Tau fibril FP 14%, Sfp PPTase inh -4%, Tau fluor cs -24% and Coupling enz -1.
`COc1cccc(-c2nn(C)c3sc(C(=O)NCc4ccc(C)o4)cc23)c1` gave Tau ThT inhib -1%, Tau fibril FP -4%, Sfp PPTase inh 3.5µM*, Tau fluor cs -4%, Coupling enz -4 and Sfp PPTase conf 24µM*.
For CN1CCC(=C2c3ccccc3C=Cc3ccccc32)CC1 the results were Tau ThT inhib -10%, Tau fibril FP inconclusive, Sfp PPTase inh 45µM*!, Tau fluor cs -9%, Coupling enz 1, Sfp PPTase conf 83µM* and Sfp gel assay inactive.
CC(C)(C)C(=O)OCOP(=O)(COCCn1cnc2c(N)ncnc21)OCOC(=O)C(C)(C)C was read as Sfp PPTase inh 56µM*, Sfp PPTase conf inconclusive and Sfp gel assay inconclusive.
O=C1C(Cl)=C(NCc2cccnc2)C(=O)c2ccccc21 was read as Sfp PPTase inh -11% and Coupling enz 13.
Screening CCOC(=O)C1=C(c2ccccc2)OC(N)=C(C#N)C1c1cccnc1 (stereo not drawn) returned Tau ThT inhib -6%, Tau fibril FP -5%, Sfp PPTase inh 18%, Tau fluor cs -2% and Coupling enz -2.
For Cc1ccc(COc2ccc(-c3cc(C(F)(F)F)n4nc(C)cc4n3)cc2)cc1 the results were Tau ThT inhib -5%, Tau fibril FP -4% and Tau fluor cs -7%.
